PubChem BioAssay (NCATS)
Records with an inconclusive call do not appear. Active and inactive are the calls of the source. Unless noted, the call rests on the fitted dose curve; in most records, active means well fitted curve in either direction with a large enough effect (not every such curve was filed as active); inconclusive means small, poorly fitted or top-dose-only effect, or another doubt; inactive means flat fitted curve, though single readings scatter.

Experiments:
[1] = target: Lysosomal acid glucosylceramidase (Homo sapiens) (UniProt P04062); assay: Glucocerebrosidase-p2 (AID 348; in the data active means potency below about 10 µM; further: potency means the concentration at half of the fitted maximal effect); settings: purified GBA, blue fluorogenic substrate, 40 min
Procedure, shortened: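 Compounds titrated from 0.6 nM upwards against 0.2 nM enzyme in pH 5.9 citric acid/KH2PO4, taurocholate, tween-20; blue fluorogenic substrate 80 uM, 40 min room temperature, stopped and read Ex 365/Em 440 for AC50.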

[2] = AP1 Signaling Pathway (AID 357); settings: ME-180 AP-1-bla reporter, EGF-induced, beta-lactamase ratio, 5 h; at 7.69 µM (top of the series) unless noted;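 further: ME-180 reporter cells stimulated with EGF at its EC50 level; on the % scale 0 is the no-effect control and ±100 the full control effect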
Procedure, shortened: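 First, ME-180 AP-1-bla cells were cultured overnight at 37 °C in low-serum Opti-MEM. Next, titrated compounds with EC50 EGF were incubated 5 hours. Finally, CCF4 was added for 2.5 hours and the 460/530 nm ratio recorded.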

[3] = target: Cytochrome P450 1A2 (Homo sapiens) (UniProt P05177); assay: p450-cyp1a2 (AID 410; calls by dose curve; further: potency means the concentration at half of the fitted maximal effect;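 on activity change, negative = inhibition: -100% = full effect of reference inhibitor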); settings: recombinant CYP1A2, luciferin-ME demethylation, luminescence; series mostly up to 57 µM
Procedure, shortened: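 Luminescent readout of luciferin formed from Luciferin-ME by human CYP1A2; data normalized against complete inhibition by 57 uM furafylline. Enzyme 20nM, substrate 100uM at Km, 100mM KPO4 buffer, 60 min reaction at room temperature.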

[4] = NFAT Signaling Pathway (AID 444); settings: Jurkat NFAT-bla M1, carbachol, beta-lactamase ratio, 5 h; at 7.69 µM (top of the series) unless noted;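 further: carbachol stimulus at about its EC50 of 1 µM final; on the % scale 0 is the no-effect control and ±100 the full control effect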
Procedure, shortened: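 Read-out: CCF4 FRET ratio (460 nm/530 nm) after 1 h RT dye loading, used for %activity and AC50 from titration series. Cells: Jurkat NFAT-β-lactamase/M1 line, treated with compound plus 1 uM carbachol for 5 h, 37 °C.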

[5] = Stat Signaling Pathway (AID 446); settings: ME-180 SIE beta-lactamase reporter, IL-6 stimulated, 5 h; at 7.69 µM (top of the series) unless noted;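 further: ME-180 cervical cancer cells given 40 pM IL-6 alongside compound; SIE-controlled beta-lactamase reporter measured as 460/530 nm FRET emission ratio; on the % scale 0 is the no-effect control and ±100 the full control effect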
Procedure, shortened: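 ME-180 cells carrying a SIE-driven beta-lactamase reporter are stimulated with 40 pM IL-6 for 5 h at 37C in the presence of compound. The 460/530 nm FRET substrate ratio is read after 2.5 h at RT. Data are normalised to 300 pM IL-6 and to 125 nM JAK inhibitor controls.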

[6] = target: Glucocorticoid receptor (Homo sapiens) (UniProt P04150); assay: GR-EFC Redistribution (AID 451; calls by dose curve; further: potency means the concentration at half of the fitted maximal effect); settings: CHO-K1 GR-EFC translocation, beta-gal luminescence, 2 h
Procedure, shortened: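 Translocation of GR-ED fusion to nuclear EA restores b-gal, read by luminescence after 1 h room-temperature detection. Engineered CHO-K1 biosensor cells, 1,000/well, exposed 2 h at 37 C to titrations up to 46 uM final.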

[7] = target: 3',5'-cyclic-AMP phosphodiesterase 4B (Homo sapiens) (UniProt Q07343); assay: qHTS Assay for Inhibitors of PDE-IV (AID 607; active means well fitted activation curve with a large enough effect in the main read-out, with a control signal flat, not every such curve was filed as active; further: % of control where 0% means no effect); settings: HEK293 ACTOne CNG channel cells, membrane potential fluorescence; series mostly up to 22.9 µM
Procedure, shortened: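 HEK293 ACTOne cells with CNG channel (1000/well), endogenous PDE4; membrane potential dye, compounds up to 22.9 uM final. Fluorescence Ex 535/Em 590; RO 20-1724 (100 uM final) as reference.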

[8] = target: Cytochrome P450 3A4 (Homo sapiens) (UniProt P08684); assay: qHTS Assay for Inhibitors and Substrates of Cytochrome P450 3A4 (AID 884; active means well fitted curve in the direction sought with a large enough effect; an effect the other way counts as inactive or inconclusive; further: on the % scale 0 is the no-effect control and ±100 the full control effect; nearly all actives have a fitted effect of over 50% in size); settings: recombinant CYP3A4, Luciferin-PPXE luminescence; series mostly up to 57.1 µM
Procedure, shortened: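 20 nM human CYP3A4 with 25 uM Luciferin-PPXE (at KM) in 200 mM KPO4, preincubated 10 min with compound; NADPH regeneration started a 60 min RT reaction. Luciferin detected by luminescence, normalized to 57 uM ketoconazole as full inhibition.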

[9] = target: Cytochrome P450 3A4 (Homo sapiens) (UniProt P08684); assay: qHTS Assay for Activators of Cytochrome P450 3A4 (AID 885; active means well fitted curve in the direction sought with a large enough effect; an effect the other way counts as inactive or inconclusive; further: nearly all actives have a fitted effect of over 65% in size; further: potency means the concentration at half of the fitted maximal effect); settings: recombinant CYP3A4, Luciferin-PPXE luminescence, 60 min; series mostly up to 57.1 µM
Procedure, shortened: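 Human CYP3A4 (20 nM) with Luciferin-PPXE at 25 uM (its KM) in 200 mM KPO4; 10 min compound preincubation, then NADPH regeneration and 60 min reaction at RT. Luciferin read by luminescence; normalized to 57 uM ketoconazole full inhibition.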

[10] = qHTS Assay for Lipid Storage Modulators (AID 1519; calls by dose curve); settings: Drosophila S3 cells, BODIPY lipid droplet/cell ratio, laser cytometry, cells loaded with oleic acid; for activity change, negative = inhibition: at 57.5 µM (top of the series)
Procedure, shortened: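 Cells seeded at 5,000 per well were treated with compounds over a concentration series and loaded with oleic acid (400 uM, as added). Lipid droplet fluorescence (488 nm excitation, 500-530 nm channel) was read by laser-scanning cytometry and normalized to 20 uM Triacsin C.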

[11] = Primary qHTS for small molecule stabilizers of the endoplasmic reticulum resident proteome: Secreted ER Calcium Modulated Protein (SERCaMP) assay (AID 1508630; active means well fitted curve in the direction sought with a large enough effect; an effect the other way counts as inactive or inconclusive; further: on the % scale 0 is the no-effect control and ±100 the full control effect); settings: SH-SY5Y GLuc-SERCaMP (Gaussia luciferase released on ER calcium loss) secretion, thapsigargin, luminescence; series mostly up to 38.4 µM
Procedure, shortened: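 GLuc-SERCaMP-expressing SH-SY5Y cells, pretreated 16 h with compound, are challenged with thapsigargin to empty ER calcium stores; after 4 h, coelenterazine is added directly to the medium and luminescence is imaged.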

[12] = target: Mitogen-activated protein kinase 10 (Mus musculus) (UniProt Q61831); assay: JNK3 AlphaScreen Assay (AID 530); settings: JNK3 lysate, c-Jun phosphorylation; series mostly up to 57.1 µM
Procedure, shortened: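 Compound titrations were preincubated 15 minutes at room temperature with substrate, antibody and pre-activated JNK3-containing HepG2 lysate. Reactions were started with 10 uM ATP and stopped with EDTA-containing bead buffer for AlphaScreen detection.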

[13] = target: Cytochrome P450 2C19 (Homo sapiens) (UniProt P33261); assay: qHTS Assay for Inhibitors and Substrates of Cytochrome P450 2C19 (AID 899; active means well fitted curve in the direction sought with a large enough effect; an effect the other way counts as inactive or inconclusive; further: potency means the concentration at half of the fitted maximal effect; nearly all actives have a fitted effect of over 60% in size); settings: recombinant CYP2C19, luciferin-H EGE luminescence; series mostly up to 57.1 µM
Procedure, shortened: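 Luminescence readout of luciferin formed from 10uM Luciferin-H EGE (KM level) by 5 nM CYP2C19 in 50mM KPO4. 60 min NADPH-driven reaction at 37C after 10 min compound preincubation; data scaled to 57uM ketoconazole inhibition.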

[14] = qHTS Assay for Identification of Small Molecule Agonists for Hypoxia Response Element Signaling Pathway (AID 914; active means well fitted activation curve with a large enough effect in the signal ratio, with a control signal flat, not every such curve was filed as active; the % refers to the signal ratio; further: % of control where 0% means no effect); settings: ME-180 (cervical carcinoma) HRE-bla reporter, beta-lactamase ratio, CoCl2, 17 h; activation: stronger effect = higher value
Procedure, shortened: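 HRE-bla ME-180 cells, overnight plating in Opti-MEM with 0.5% dialyzed FBS; cpd titration + EC50 CoCl2, 17 h, 37 degrees Celsius; CCF4 2.5 h RT; 460/530 nm ratio; AC50.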

[15] = target: Cytochrome P450 2D6 (Homo sapiens) (UniProt P10635); assay: qHTS Assay for Inhibitors and Substrates of Cytochrome P450 2D6 (AID 891; active means well fitted curve in the direction sought with a large enough effect; an effect the other way counts as inactive or inconclusive; further: nearly all actives have a fitted effect of over 60% in size; further: potency means the concentration at half of the fitted maximal effect); settings: recombinant CYP2D6, luciferin-ME EGE luminescence; series mostly up to 57.1 µM
Procedure, shortened: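 Human CYP2D6 (5 nM) with 30 uM Luciferin-ME EGE (at Km) in 100 mM KPO4, compound preincubated 10 min, then NADPH regeneration system for 60 min at room temperature. Luciferin read by luminescence; normalized to 1.43 uM quinidine.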

[16] = measured here: cell count channel max response
[17] = measured here: lipid channel max response

Cytochrome P450 1A2 (Homo sapiens), sequence (P05177 whole entry, looked up): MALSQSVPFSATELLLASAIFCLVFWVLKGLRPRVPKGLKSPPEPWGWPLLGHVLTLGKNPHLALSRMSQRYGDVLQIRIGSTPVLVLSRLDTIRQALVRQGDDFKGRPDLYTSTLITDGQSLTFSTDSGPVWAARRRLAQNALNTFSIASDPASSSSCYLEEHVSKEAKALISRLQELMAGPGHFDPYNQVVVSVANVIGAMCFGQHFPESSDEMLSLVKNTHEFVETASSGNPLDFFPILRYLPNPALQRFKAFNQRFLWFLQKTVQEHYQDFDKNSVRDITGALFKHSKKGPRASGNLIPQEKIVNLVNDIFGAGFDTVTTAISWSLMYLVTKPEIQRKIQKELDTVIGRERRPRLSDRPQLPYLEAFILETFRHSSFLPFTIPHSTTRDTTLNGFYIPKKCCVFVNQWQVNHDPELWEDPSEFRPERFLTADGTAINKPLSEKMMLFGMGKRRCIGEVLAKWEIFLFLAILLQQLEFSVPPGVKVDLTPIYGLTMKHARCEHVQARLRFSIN
Glucocorticoid receptor (Homo sapiens), sequence (P04150 whole entry, looked up, the tested form may be a part): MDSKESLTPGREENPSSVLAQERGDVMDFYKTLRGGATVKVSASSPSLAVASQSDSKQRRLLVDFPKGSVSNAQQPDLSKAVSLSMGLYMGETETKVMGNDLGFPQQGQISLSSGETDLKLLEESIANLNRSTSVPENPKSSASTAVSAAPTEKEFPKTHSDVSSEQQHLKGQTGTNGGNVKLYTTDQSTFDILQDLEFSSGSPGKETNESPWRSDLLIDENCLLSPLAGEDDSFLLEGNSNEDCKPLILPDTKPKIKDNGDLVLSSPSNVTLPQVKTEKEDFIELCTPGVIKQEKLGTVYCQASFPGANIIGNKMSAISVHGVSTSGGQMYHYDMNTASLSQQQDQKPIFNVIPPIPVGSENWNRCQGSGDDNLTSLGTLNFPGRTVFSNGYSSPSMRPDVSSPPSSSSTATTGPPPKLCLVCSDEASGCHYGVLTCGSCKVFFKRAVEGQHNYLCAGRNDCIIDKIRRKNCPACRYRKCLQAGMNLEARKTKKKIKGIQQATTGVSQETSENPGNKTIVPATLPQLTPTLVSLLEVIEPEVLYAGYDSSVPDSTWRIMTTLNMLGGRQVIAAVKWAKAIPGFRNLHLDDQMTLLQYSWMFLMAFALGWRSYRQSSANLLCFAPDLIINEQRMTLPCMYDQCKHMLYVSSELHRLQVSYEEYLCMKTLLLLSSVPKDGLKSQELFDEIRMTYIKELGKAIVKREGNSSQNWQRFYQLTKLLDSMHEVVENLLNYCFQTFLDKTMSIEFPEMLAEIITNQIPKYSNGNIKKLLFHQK
3',5'-cyclic-AMP phosphodiesterase 4B (Homo sapiens), sequence (Q07343 whole entry, looked up): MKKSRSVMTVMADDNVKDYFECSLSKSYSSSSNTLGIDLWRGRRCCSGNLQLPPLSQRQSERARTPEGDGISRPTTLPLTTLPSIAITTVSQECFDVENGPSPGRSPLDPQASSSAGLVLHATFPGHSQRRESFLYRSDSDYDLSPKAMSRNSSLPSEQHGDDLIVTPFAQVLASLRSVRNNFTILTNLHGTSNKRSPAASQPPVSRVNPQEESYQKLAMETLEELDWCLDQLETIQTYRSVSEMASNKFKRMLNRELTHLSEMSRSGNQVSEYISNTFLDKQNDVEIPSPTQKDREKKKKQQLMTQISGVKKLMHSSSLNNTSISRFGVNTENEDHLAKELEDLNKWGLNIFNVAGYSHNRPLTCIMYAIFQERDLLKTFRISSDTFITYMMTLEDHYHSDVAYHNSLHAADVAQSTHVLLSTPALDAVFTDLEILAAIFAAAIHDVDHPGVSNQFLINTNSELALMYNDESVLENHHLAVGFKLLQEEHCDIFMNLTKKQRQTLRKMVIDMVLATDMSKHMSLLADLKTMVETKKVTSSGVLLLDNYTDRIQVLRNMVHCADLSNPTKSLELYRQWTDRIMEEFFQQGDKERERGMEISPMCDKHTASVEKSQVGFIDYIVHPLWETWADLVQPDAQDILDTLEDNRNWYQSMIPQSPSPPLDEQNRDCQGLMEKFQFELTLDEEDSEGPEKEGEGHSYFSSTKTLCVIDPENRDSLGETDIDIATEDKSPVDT
Lysosomal acid glucosylceramidase (Homo sapiens), sequence (P04062 whole entry, looked up): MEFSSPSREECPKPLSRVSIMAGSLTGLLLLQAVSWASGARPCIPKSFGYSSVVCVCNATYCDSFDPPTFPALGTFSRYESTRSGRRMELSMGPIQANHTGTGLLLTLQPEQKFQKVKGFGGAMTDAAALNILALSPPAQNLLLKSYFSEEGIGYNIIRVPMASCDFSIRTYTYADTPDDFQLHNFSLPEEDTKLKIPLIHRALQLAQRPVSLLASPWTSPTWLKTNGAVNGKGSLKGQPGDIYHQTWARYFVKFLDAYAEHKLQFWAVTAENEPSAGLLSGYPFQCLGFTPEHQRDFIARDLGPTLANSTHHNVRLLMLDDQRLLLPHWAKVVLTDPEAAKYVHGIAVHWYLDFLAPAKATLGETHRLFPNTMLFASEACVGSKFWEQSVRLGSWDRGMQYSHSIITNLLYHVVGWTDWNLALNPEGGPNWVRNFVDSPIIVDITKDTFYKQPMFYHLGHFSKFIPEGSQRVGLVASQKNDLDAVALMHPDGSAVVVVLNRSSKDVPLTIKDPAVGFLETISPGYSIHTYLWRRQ
Cytochrome P450 3A4 (Homo sapiens), sequence (P08684 whole entry, looked up): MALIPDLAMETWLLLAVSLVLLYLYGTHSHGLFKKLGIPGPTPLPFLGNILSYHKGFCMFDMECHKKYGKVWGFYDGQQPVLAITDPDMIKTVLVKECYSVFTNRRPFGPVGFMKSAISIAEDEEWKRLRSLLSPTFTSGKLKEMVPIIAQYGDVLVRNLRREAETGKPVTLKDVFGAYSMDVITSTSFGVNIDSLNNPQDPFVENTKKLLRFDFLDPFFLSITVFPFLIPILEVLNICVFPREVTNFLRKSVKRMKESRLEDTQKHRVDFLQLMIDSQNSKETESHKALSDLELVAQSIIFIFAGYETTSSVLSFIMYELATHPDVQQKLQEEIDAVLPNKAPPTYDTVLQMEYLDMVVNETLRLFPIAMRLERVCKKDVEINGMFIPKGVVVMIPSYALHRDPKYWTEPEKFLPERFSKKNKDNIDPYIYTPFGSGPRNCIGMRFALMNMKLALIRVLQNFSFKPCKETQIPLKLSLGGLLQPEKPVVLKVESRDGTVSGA
Cytochrome P450 2D6 (Homo sapiens), sequence (P10635 whole entry, looked up): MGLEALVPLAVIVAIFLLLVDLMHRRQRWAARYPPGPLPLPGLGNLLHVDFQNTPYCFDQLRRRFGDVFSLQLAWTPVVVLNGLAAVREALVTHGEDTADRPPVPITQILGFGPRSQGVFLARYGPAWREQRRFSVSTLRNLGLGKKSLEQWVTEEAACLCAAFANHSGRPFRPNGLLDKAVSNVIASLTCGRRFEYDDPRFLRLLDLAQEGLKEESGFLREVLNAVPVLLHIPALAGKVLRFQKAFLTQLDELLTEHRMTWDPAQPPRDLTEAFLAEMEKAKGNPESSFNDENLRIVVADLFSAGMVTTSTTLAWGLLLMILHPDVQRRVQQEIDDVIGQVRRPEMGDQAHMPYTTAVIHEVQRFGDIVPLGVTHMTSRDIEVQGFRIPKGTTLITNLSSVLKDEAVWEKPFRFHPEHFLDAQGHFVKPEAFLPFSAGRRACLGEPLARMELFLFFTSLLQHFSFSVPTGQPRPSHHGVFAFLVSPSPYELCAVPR
Cytochrome P450 2C19 (Homo sapiens), sequence (P33261 whole entry, looked up): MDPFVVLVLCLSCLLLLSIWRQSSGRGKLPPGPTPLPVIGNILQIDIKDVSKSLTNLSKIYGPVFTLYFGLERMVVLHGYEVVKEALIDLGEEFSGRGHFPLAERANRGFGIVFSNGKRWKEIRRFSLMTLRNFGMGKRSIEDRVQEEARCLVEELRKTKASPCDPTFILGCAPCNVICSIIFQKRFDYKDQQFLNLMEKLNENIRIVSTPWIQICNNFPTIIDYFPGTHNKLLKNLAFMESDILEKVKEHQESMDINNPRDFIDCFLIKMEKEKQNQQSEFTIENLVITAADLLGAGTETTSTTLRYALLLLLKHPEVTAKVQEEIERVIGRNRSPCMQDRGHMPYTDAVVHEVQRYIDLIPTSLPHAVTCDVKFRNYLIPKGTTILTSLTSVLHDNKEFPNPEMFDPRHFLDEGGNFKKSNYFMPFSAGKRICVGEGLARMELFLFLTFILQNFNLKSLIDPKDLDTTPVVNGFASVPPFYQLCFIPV

Row | SMILES | Potency [1] | activity change, negative = inhibition [2] | Potency [3] | activity change, negative = inhibition [4] | activity, negative = inhibition [5] | Potency [6] | Potency [7] | Potency [8] | Potency [9] | activity change, negative = inhibition [10] | max response [10, 16] [%] | max response [10, 17] [%] | Potency [11] | outcome [12] | Potency [13] | activation [14] | Potency [15]
1 | O=C(Oc1ccccc1)N1CCC2(CC1)CN(c1ccccc1)C2 | > 11.4 µM (inactive) | 3.75% (inactive) | 15.8 µM (active) | -1.1% (inactive) | -0.517% (inactive) | > 46 µM (inactive) | inactive | inactive | 15.8 µM (active) | 1.33% (inactive) | -10.5 | -7.26 | inactive | – | – | – | –
2 | CN(C)c1ncc2ncc(=O)n(Cc3ccc(F)cc3)c2n1 | > 11.4 µM (inactive) | -9.88% (inactive) | 3.98 µM (active) | 4.28% (inactive) | -10.9% (inactive) | > 46 µM (inactive) | inactive | – | inactive | 2.54% (inactive) | 6.58 | 11.9 | inactive | inactive | 3.16 µM (active) | – | –
3 | CS(=O)(=O)N1CCC2(CC1)CN(Cc1nccs1)C2 | > 11.4 µM (inactive) | -7.04% (inactive) | 6.31 µM (active) | 11.5% (inactive) | 6.32% (inactive) | > 46 µM (inactive) | inactive | – | – | 3.27% (inactive) | 13.6 | 18.5 | inactive | – | – | – | –
4 | N#Cc1cccc(NC(=O)N2CCC3(CC2)CCN(C(=O)c2csnn2)CC3)c1 | > 11.4 µM (inactive) | -16.5% (inactive) | inactive | 11.9% (inactive) | -0.506% (inactive) | > 46 µM (inactive) | inactive | – | inactive | 5.57% (inactive) | 15 | 22.3 | inactive | inactive | – | -0.636% (inactive) | –
5 | CC(C)NC(=O)N1CCCC2(CCN(C(=O)c3cc(C(F)(F)F)cc(C(F)(F)F)c3)CC2)C1 | > 11.4 µM (inactive) | -19.4% (inactive) | inactive | 11.4% (inactive) | -13.3% (inactive) | > 46 µM (inactive) | inactive | – | inactive | -6.13% (inactive) | 16.6 | 12 | inactive | inactive | – | -9.04% (inactive) | –
6 | COc1ccccc1CN1CC2(CCN(S(C)(=O)=O)CC2)C1 | > 11.4 µM (inactive) | -11.2% (inactive) | inactive | -7.23% (inactive) | 4.21% (inactive) | > 46 µM (inactive) | inactive | – | – | 6.08% (inactive) | 11.6 | 24 | inactive | inactive | – | – | inactive
7 | COC(=O)N1CCC[C@@]2(CCN(C(c3ccccc3)c3ccccc3)C2)C1 | > 11.4 µM (inactive) | -2.49% (inactive) | 12.6 µM (active) | -6.57% (inactive) | 3.94% (inactive) | > 46 µM (inactive) | – | – | – | -5.11% (inactive) | 6.34 | 4.63 | inactive | inactive | – | – | 2 µM (active)
8 | O=C(c1cnccn1)N1CCC2(CC1)CN(c1ccncc1)C2 | > 11.4 µM (inactive) | 4.42% (inactive) | inactive | -19.4% (inactive) | 2.09% (inactive) | > 46 µM (inactive) | inactive | – | – | -0.9% (inactive) | -18.2 | -17.9 | inactive | – | – | – | –
9 | COCC(=O)N1CCC[C@@]2(CCN(C(=O)Nc3cccc(F)c3)C2)C1 | > 11.4 µM (inactive) | -14.2% (inactive) | inactive | 9.68% (inactive) | -1.05% (inactive) | > 46 µM (inactive) | inactive | – | inactive | 2.12% (inactive) | 19.2 | 23.6 | inactive | inactive | – | 8.24% (inactive) | –
10 | O=S(=O)(c1ccccc1)N1CCC2(CCCN(c3ncccn3)C2)CC1 | > 11.4 µM (inactive) | 0.46% (inactive) | 15.8 µM (active) | 5.51% (inactive) | -0.568% (inactive) | > 46 µM (inactive) | inactive | – | inactive | 7.3% (inactive) | -5.51 | 5.88 | inactive | inactive | 0.398 µM (active) | – | –
11 | Cc1noc(C)c1C(=O)N1CCC2(CCN(Cc3cc(C(F)(F)F)cc(C(F)(F)F)c3)CC2)CC1 | > 11.4 µM (inactive) | -3.69% (inactive) | inactive | -22.4% (inactive) | -0.996% (inactive) | > 46 µM (inactive) | inactive | – | – | 2.45% (inactive) | -5.2 | -1.09 | inactive | – | – | – | –
12 | CC(C)NC(=O)N1CC[C@@]2(CCCN(C(=O)c3cc(C(F)(F)F)cc(C(F)(F)F)c3)C2)C1 | > 11.4 µM (inactive) | 8.49% (inactive) | inactive | 9.52% (inactive) | -10.1% (inactive) | > 46 µM (inactive) | inactive | – | inactive | 1.68% (inactive) | 19.4 | 20.3 | inactive | inactive | – | -1.12% (inactive) | –
